From PubChem BioAssay (NCI) come the findings set out here.

The nature of assay [1]: NCI Yeast Anticancer Drug Screen. Data for the rad50 strain (AID 155).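 Also: 0% = growth of vehicle-only cultures of the same strain.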 The settings on record: S. cerevisiae rad50 strain growth inhibition, active compounds read high. Put shortly: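 Growth of the mutant yeast was measured after compound exposure and referenced to vehicle-treated cultures.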
A short description of assay [2]: NCI Yeast Anticancer Drug Screen. Data for the mec2-1 strain (AID 157). The settings on record: S. cerevisiae mec2-1 strain, active compounds read high. A digest of the protocol: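 Test agents were screened against the mec2-1 yeast strain, with defined DNA repair or cell cycle alteration. Growth was scored as inhibition against vehicle-only controls.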
Assay [3] in a line: NCI Yeast Anticancer Drug Screen. Data for the sgs1 mgt1 strain (AID 161).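 Also: 0% = growth of cultures given vehicle only.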 The settings on record: S. cerevisiae sgs1 mgt1 strain, active compounds read high. Put shortly:
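Read-out: growth inhibition vs vehicle controls. Cells: mutant yeast strain deficient in DNA damage repair.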

The nature of assay [4]: NCI Yeast Anticancer Drug Screen. Data for the cln2 rad14 strain (AID 165).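 Also: 0% = growth equal to vehicle treated cultures.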 Conditions: S. cerevisiae cln2 rad14 strain, active compounds read high. Put shortly: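 Growth of compound-exposed yeast (cln2 rad14 genotype) measured and expressed as inhibition relative to vehicle.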
Assay [5] in a line: NCI Yeast Anticancer Drug Screen. Data for the bub3 strain (AID 167). Conditions: S. cerevisiae bub3 mutant strain, active compounds read high. Put shortly: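 Whole-cell yeast assay. The mutant strain was incubated with compounds, and growth inhibition was determined by comparison with vehicle-treated cells.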
Assay [6] is described as follows: NCI Yeast Anticancer Drug Screen. Data for the mlh1 rad18 strain (AID 175). The settings on record: S. cerevisiae mlh1 rad18 strain growth inhibition, active compounds read high. A digest of the protocol: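 In this whole-cell yeast screen, a strain with altered DNA damage repair is challenged with compound, and its growth is measured against matched vehicle-treated controls.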

The mark [7] stands for this setting: at 5.0 µM (retest, dose inferred, filed as 0.5).
Setting [8] is: at 50.0 µM (retest, dose inferred, filed as 5.0).

The panel holds about 79,000 compounds, 15% with a hit somewhere; the sample as a whole holds those more often. Values without a mark were called inactive. Calls of active or inactive are those of the source. Rule as the data show it: active = growth inhibition above about 70%; inactive = the rest. Where a SMILES comes first, the peptide text is derived from it. The star is where a group is joined. Trt = c1ccc(C(c2ccccc2)(c2ccccc2)*)cc1; Cbz = O=C(OCc1ccccc1)*

Take `Cc1ccc2sc(=S)sc2c1`: the growth inhibition in assay [1] (setting [7]) is -2%; in assay [1] (setting [8]) it was 32%; in assay [1] (at 50.0 µM), 59.5%; in assay [2] (setting [7]) it was -3%; in assay [2] (setting [8]) it was 53%; in assay [2] (at 50.0 µM), 25.4%. Also, the growth inhibition in assay [3] (setting [7]) was -2%; in assay [3] (setting [8]), 40%; in assay [3] (at 50.0 µM), 40.4%; in assay [4] (setting [7]), 0%; in assay [4] (setting [8]), 77% (active); in assay [4] (at 50.0 µM), 74.2% (active). In addition, the growth inhibition in assay [5] (setting [7]) is 7%; in assay [5] (setting [8]), 65%; in assay [5] (at 50.0 µM), 95.3% (active); in assay [6] (setting [7]), -19%; in assay [6] (setting [8]), 69%; in assay [6] (at 50.0 µM), 72.3% (active).

In the case of `CCCCCCCCCCN1Cc2ccccc2C1`, the growth inhibition in assay [1] (setting [7]) is 77% (active); in assay [1] (setting [8]), 99% (active); in assay [1] (at 50.0 µM) it was 99% (active); in assay [2] (setting [7]) it was 68%; in assay [2] (setting [8]), 99% (active); in assay [2] (at 50.0 µM), 97.9% (active). The growth inhibition is 87% (active) in assay [3] (setting [7]); 99% (active) in assay [3] (setting [8]); 99% (active) in assay [3] (at 50.0 µM); 68% in assay [4] (setting [7]); 99% (active) in assay [4] (setting [8]); 97.5% (active) in assay [4] (at 50.0 µM). Besides, the growth inhibition in assay [5] (setting [7]) was 85% (active); in assay [5] (setting [8]), 99% (active); in assay [5] (at 50.0 µM), 98% (active); in assay [6] (setting [7]), 68%; in assay [6] (setting [8]) it was 99% (active); in assay [6] (at 50.0 µM), 99.3% (active).

For `O=C(CC(=O)c1ccccc1)CC(=O)c1ccccc1Cl`, the growth inhibition is -1% in assay [1] (setting [7]); 85% (active) in assay [1] (setting [8]); 88.1% (active) in assay [1] (at 50.0 µM); 8% in assay [2] (setting [7]); 88% (active) in assay [2] (setting [8]); 88% (active) in assay [2] (at 50.0 µM). Besides, the growth inhibition in assay [3] (setting [7]) was -2%; in assay [3] (setting [8]), 90% (active); in assay [3] (at 50.0 µM) it was 81.2% (active); in assay [4] (setting [7]) it was -5%; in assay [4] (setting [8]), 81% (active); in assay [4] (at 50.0 µM), 68.2%. The growth inhibition in assay [5] (setting [7]) was -2%; in assay [5] (setting [8]) it was 95% (active); in assay [5] (at 50.0 µM) it was 78.8% (active); in assay [6] (setting [7]) it was 0%; in assay [6] (setting [8]), 92% (active); in assay [6] (at 50.0 µM), 85.7% (active).

Turning to `C/C(=N\NC(=S)N1CCC(O)CC1)c1ccccn1`, the growth inhibition in assay [1] (setting [7]) is 14%; in assay [1] (setting [8]), 93% (active); in assay [1] (at 50.0 µM) it was 99% (active); in assay [2] (setting [7]) it was 14%; in assay [2] (setting [8]) it was 94% (active); in assay [2] (at 50.0 µM), 99.5% (active). Further, the growth inhibition is 40% in assay [3] (setting [7]); 99% (active) in assay [3] (setting [8]); 99.2% (active) in assay [3] (at 50.0 µM); 16% in assay [4] (setting [7]); 95% (active) in assay [4] (setting [8]); 98.2% (active) in assay [4] (at 50.0 µM). Further, the growth inhibition was 39% in assay [5] (setting [7]); 97% (active) in assay [5] (setting [8]); 98.8% (active) in assay [5] (at 50.0 µM); 28% in assay [6] (setting [7]); 98% (active) in assay [6] (setting [8]); 98.8% (active) in assay [6] (at 50.0 µM).

For `CN(C)C(=S)SSSSC(=S)N(C)C`, the growth inhibition is 96% (active) in assay [1] (setting [7]); 99% (active) in assay [1] (setting [8]); 96.9% (active) in assay [1] (at 50.0 µM); 98% (active) in assay [2] (setting [7]); 99% (active) in assay [2] (setting [8]); 96.7% (active) in assay [2] (at 50.0 µM). The growth inhibition is 98% (active) in assay [3] (setting [7]); 99% (active) in assay [3] (setting [8]); 98.3% (active) in assay [3] (at 50.0 µM); 65% in assay [4] (setting [7]); 99% (active) in assay [4] (setting [8]); 93.3% (active) in assay [4] (at 50.0 µM). For the same molecule, the growth inhibition in assay [5] (setting [7]) is 96% (active); in assay [5] (setting [8]), 99% (active); in assay [5] (at 50.0 µM), 96.8% (active); in assay [6] (setting [7]), 97% (active); in assay [6] (setting [8]), 99% (active); in assay [6] (at 50.0 µM), 97% (active).

Turning to `O=C(O)/C=C/C(=O)c1ccc(O)cc1`, the growth inhibition in assay [1] (setting [7]) was 25%; in assay [1] (setting [8]), 97% (active); in assay [1] (at 50.0 µM), 95.7% (active); in assay [2] (setting [7]), 9%; in assay [2] (setting [8]), 94% (active); in assay [2] (at 50.0 µM), 95.8% (active). Besides, the growth inhibition in assay [3] (setting [7]) was 28%; in assay [3] (setting [8]), 93% (active); in assay [3] (at 50.0 µM), 94.6% (active); in assay [4] (setting [7]) it was 7%; in assay [4] (setting [8]), 91% (active); in assay [4] (at 50.0 µM), 91.3% (active). Besides, the growth inhibition in assay [5] (setting [7]) is 5%; in assay [5] (setting [8]), 95% (active); in assay [5] (at 50.0 µM) it was 92% (active); in assay [6] (setting [7]), 32%; in assay [6] (setting [8]) it was 98% (active); in assay [6] (at 50.0 µM), 96% (active).

`CCOC(=O)CCC(NC(=O)C(CSC(c1ccccc1)(c1ccccc1)c1ccccc1)NC(=O)OCc1ccccc1)C(=O)NC(CCC(=O)OCC)C(=O)NC(CCC(=O)OCC)C(=O)NC(CCC(=O)OCC)C(=O)NC(CSC(c1ccccc1)(c1ccccc1)c1ccccc1)C(=O)OC` (configuration not stated) (Cbz-C(Trt)E(OEt)E(OEt)E(OEt)E(OEt)C(Trt)-OMe; configuration not given here): the growth inhibition was 1% in assay [1] (setting [7]); 67% in assay [1] (setting [8]); 74.2% (active) in assay [1] (at 50.0 µM); -7% in assay [2] (setting [7]); 63% in assay [2] (setting [8]); 75.8% (active) in assay [2] (at 50.0 µM). The growth inhibition in assay [3] (setting [7]) is -1%; in assay [3] (setting [8]) it was 61%; in assay [3] (at 50.0 µM), 68%; in assay [4] (setting [7]) it was 7%; in assay [4] (setting [8]) it was 70% (active); in assay [4] (at 50.0 µM) it was 82.3% (active). Moreover, the growth inhibition was -4% in assay [5] (setting [7]); 58% in assay [5] (setting [8]); 72.2% (active) in assay [5] (at 50.0 µM); 2% in assay [6] (setting [7]); 73% (active) in assay [6] (setting [8]); 75.6% (active) in assay [6] (at 50.0 µM).

In the case of `COCCOC1=C(Cl)C(=O)c2c(O)ccc(O)c2C1=O`, the growth inhibition is 97% (active) in assay [1] (setting [7]); 98% (active) in assay [1] (setting [8]); 90.5% (active) in assay [1] (at 50.0 µM); 99% (active) in assay [2] (setting [7]); 98% (active) in assay [2] (setting [8]); 90.7% (active) in assay [2] (at 50.0 µM). The growth inhibition in assay [3] (setting [7]) was 94% (active); in assay [3] (setting [8]), 99% (active); in assay [3] (at 50.0 µM), 92.4% (active); in assay [4] (setting [7]), 69%; in assay [4] (setting [8]) it was 99% (active); in assay [4] (at 50.0 µM), 90.5% (active). Further, the growth inhibition in assay [5] (setting [7]) was 100% (active); in assay [5] (setting [8]), 99% (active); in assay [5] (at 50.0 µM) it was 90.3% (active); in assay [6] (setting [7]), 99% (active); in assay [6] (setting [8]) it was 98% (active); in assay [6] (at 50.0 µM), 89.2% (active).

In the case of `COc1ccccc1C(=O)c1c(C(=O)O)ccc2ccccc12`, the growth inhibition in assay [1] (setting [7]) was -2%; in assay [1] (setting [8]), -17%; in assay [1] (at 50.0 µM) it was 3.8%; in assay [2] (setting [7]) it was -6%; in assay [2] (setting [8]), -28%; in assay [2] (at 50.0 µM), 6.9%. The growth inhibition was -3% in assay [3] (setting [7]); -25% in assay [3] (setting [8]); 7.75% in assay [3] (at 50.0 µM); -17% in assay [4] (setting [7]); -3% in assay [4] (setting [8]); 27.6% in assay [4] (at 50.0 µM). In addition, the growth inhibition is -10% in assay [5] (setting [7]); -5% in assay [5] (setting [8]); 13.7% in assay [5] (at 50.0 µM); -4% in assay [6] (setting [7]); -1% in assay [6] (setting [8]); 48.6% in assay [6] (at 50.0 µM).
